Bioassay records: PubChem, several laboratories
Shown are actives, neighbours in structure and some others; about 4.2% of the full set was active somewhere.
tim10-1 inh = growth inhibitors of tim10-1 mutant yeast | S. cerevisiae tim10-1 ts strain growth, BacTiter-Glo, 24 h | inhibition, % at 20 µM | hit rate 2.2% among 330,000 | AID 463190;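 active = inhibition of at least 40%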;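 note: mutant grown at 25 °C; 0% = DMSO wells with yeast and 100% = wells holding no yeast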
NLRP3 yeast inh = NALP3 inhibition in yeast. Yeast reconstituted NLRP3/ASC/caspase-1, beta-gal luminescence, 24 h. inhibition, % at 10 µM. hit rate 0.39% among 330,000;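 active = inhibition of 50% or more; inactive = inhibition below 50%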;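 note: plate controls were induced DMSO wells for no effect and uninduced yeast grown without galactose for full effect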
V-ATPase pHluor = yeast V-ATPase proton transport regulation by pHLuorin. S. cerevisiae, pHLuorin cytosolic pH fluorescence. response, % at 10 µM. hit rate 0.37% among 350,000; in the data active = response mostly above about 7.3%, no sharp cut-off; inactive = mostly below about 5.4%; note: actives read high
tim23-1 inh = tim23-1 yeast growth inhibition. S. cerevisiae tim23-1 growth, BacTiter-Glo luminescence, 24 h. inhibition, % at 20 µM. hit rate 1.3% among 330,000. AID 463212;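 active = growth inhibition of the mutant yeast at or above 50%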;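 note: temperature-sensitive mutant grown at 25 °C; plate controls were DMSO-treated mutant yeast for no effect and medium wells lacking yeast for full effect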
NALP1 inh = NALP1 inhibition; S. cerevisiae NALP1/ASC/caspase-1 growth, X-gal OD620, 72 h; inhibition, % at 10 µM; hit rate 0.61% among 280,000; in the data active = inhibition mostly above about 24%, no sharp cut-off; inactive = mostly below about 32%
TIM10 inh = growth inhibitors of TIM10 yeast strain; inhibition, % at 10 µM; hit rate 1.4% among 330,000; S. cerevisiae TIM10 strain growth, BacTiter-Glo luminescence, 24 h;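 active = inhibition of 40% or more at the single tested concentration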;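 note: wild-type TIM10 isogenic control strain grown at permissive 25 °C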
Starred values were filed as active, the others as inactive; · = no result given.

SMILES	tim10-1 inh	NLRP3 yeast inh	V-ATPase pHluor	tim23-1 inh	NALP1 inh	TIM10 inh
Cc1ccc(NS(=O)(=O)c2ccc(C)c(C(=O)NCC(c3ccccc3)N(C)C)c2)cc1 (configuration not stated)	38.0	6.6	2.7	36.6	·	20.0
CCCN1CCCc2cc(CN(CCCN3CCOCC3)C(=O)Nc3ccc(OCC)cc3)ccc21	14.6	19.8	-1.4	8.0	44.6*	15.3
O=C(c1ccc(C(F)(F)F)cc1)C1CCCN(C(=O)CCc2cnccn2)C1 (configuration not stated)	19.9	11.1	-0.5	4.4	38.4*	-2.9
c1ccc(CN2CCN(CCOCCOc3cccc4ccccc34)CC2)cc1	24.5	30.7	-0.3	12.6	37.6*	17.9
CCCn1c(SCc2nc3ccccc3s2)n[nH]c1=O	17.8	-4.3	0.0	7.2	32.7*	9.1
Cc1ccc2nc3c(c(Nc4ccccc4)c2c1)CCC3	10.8	23.0	-3.2	-5.4	41.2*	-13.2
CN(C(=O)Cn1nnc(-c2cccnc2)n1)C1CCCCC1	-10.3	12.7	·	3.7	·	4.5
CCOC(=S)SCC(=O)N1CCc2ccccc2C1C1C(=O)CC(C)(C)CC1=O (configuration not stated)	28.1	-6.0	4.6	29.1	24.1	27.4
Cc1ccc(C2=N/C(=C\N3CCCCC3)C(=O)O2)cc1	29.8	29.9	0.1	37.9	37.7*	4.8
O=C(O)c1cc(-c2cccc([N+](=O)[O-])c2)n[nH]1	6.5	15.1	-0.9	4.4	21.6	-6.1
CCCc1nnc(NC(=O)CN2C(=O)c3ccccc3C2=O)s1	8.4	10.1	-0.8	16.0	43.6*	-0.2
CNC(=O)CSCc1cnn(-c2ccccc2)c1-n1cccc1	9.2	8.1	0.3	11.9	41.2*	4.0
CCN1CCN(Cc2c3ccccc3cc3ccccc23)CC1	4.4	14.9	-5.3	-11.6	18.7	-9.8
CCOc1ccc(C(C)NC(=O)c2ccc3c(c2)NC(=O)C(C)S3)cc1OCC (configuration not stated)	4.9	1.0	5.3	5.3	·	-0.2
Cc1ccc(C(CNS(=O)(=O)c2ccc(Cl)cc2)N2CCN(C)CC2)cc1 (configuration not stated)	6.9	22.8	-1.1	13.6	·	3.2
CC(=O)Nc1ccc(S(=O)(=O)N2CCCC2)cc1	-8.8	5.0	-1.8	-10.4	-14.3	-3.2
O=C1c2ccccc2-c2c1cccc2C(=O)N1CCCCCC1	31.0	3.2	14.9*	38.4	43.8	30.5
COc1ccc(NC2c3ncccc3C(=O)N2Cc2cccs2)cc1 (configuration not stated)	12.1	-2.0	0.5	6.7	26.7	-1.5
O=C(N/N=C/c1cccc(F)c1)c1ccc(Cl)cc1	-25.3	29.2	2.4	3.3	9.9	-2.2
COc1ccc(NC(=S)NCc2ccccc2Cl)c(OC)c1	1.9	30.9	20.7*	32.8	21.1	7.5
CCOc1cc(NC(=S)NCC2CCCO2)c(OCC)cc1NC(=O)CC(C)C (configuration not stated)	5.1	10.9	10.9	13.5	-2.6	11.6
O=C(NCc1cccc(Cl)c1)C1CCCO1 (configuration not stated)	7.5	7.8	-1.2	-5.2	31.9*	-4.5
c1ccc2c(c1)nc(N1CCCCC1)c1ccccc12	12.6	12.9	-0.8	22.0	39.3*	14.2
CCCc1cc(=O)oc2c(CN(CC)CC)c(O)c(Cl)cc12	1.4	11.6	0.0	-2.7	35.1*	3.3
N#C/C(=C\c1ccccc1C(=O)O)c1nc2ccccc2[nH]1	-12.5	14.7	1.1	-1.0	1.9	11.8
SMILES	tim10-1 inh	NLRP3 yeast inh	V-ATPase pHluor	tim23-1 inh	NALP1 inh	TIM10 inh
N=c1n(CC(=O)c2ccc([N+](=O)[O-])cc2)c2ccccc2n1Cc1ccc(Cl)cc1	5.8	9.9	-1.5	-33.6	64.3*	2.7
COC(=O)C1=C(C)N(CCc2ccc(OC)c(OC)c2)C(=O)C1	9.3	4.8	31.4*	20.9	7.6	0.7
O=S(=O)(c1ccc(Cl)nc1)N1CCCc2ccccc21	25.4	11.6	-3.8	3.6	20.6	7.3
CCN(CC)C(=O)N1CCN(S(=O)(=O)c2ccc(C)cc2)CC1	14.6	-2.7	2.0	13.7	-5.7	2.2
CCSc1nc2ccccc2[nH]1	7.0	17.3	-1.8	30.7	32.2	4.6
O=S(=O)(c1ccc2ccccc2c1)n1cccn1	18.0	0.1	-6.9	15.2	4.1	15.9
O=C(c1cccnc1)N1CCN(Cc2cccc(F)c2)CC1	14.0	8.4	-1.2	14.8	11.1	12.3
COC(c1ccccc1)c1nnc(CCC(=O)N(C)CCc2ccccc2)o1 (configuration not stated)	19.6	5.0	0.3	11.5	30.1*	-3.7
COc1cccc(N2CCN(C(=O)c3ccc(=O)oc3)CC2C)c1 (configuration not stated)	-6.6	6.1	4.4	-0.4	40.5*	5.2
Cc1cc(S(=O)(=O)Nc2ccc(C(=O)NCC(c3ccccc3)N(C)C)cc2)ccc1F (configuration not stated)	-7.7	7.7	1.0	2.4	29.1*	-9.4
O=C1c2cc(O)cc(O)c2C(=O)c2c1cc(O)c([C@@H](CO)CCO)c2O	10.3	11.8	-2.0	3.5	·	3.1
Cc1ccc2nc(-c3ccncc3)cc(-c3ccccc3)c2c1	32.9	12.8	-5.8	41.6	34.4*	28.0
COc1ccc(C2C3=C(N=C4SCC(=O)N42)c2ccccc2CC3)cc1 (configuration not stated)	20.1	8.2	3.8	23.4	38.4*	16.6
CC(C)[n+]1ccn(C2=C([O-])c3ccccc3C(=O)/C2=N\S(=O)(=O)c2ccccc2)c1	-2.5	12.2	5.7	10.7	35.6*	-0.8
Cc1cc(C)n(-c2ccc(C(=O)Nc3nc4ccccc4s3)cc2)n1	-9.7	-5.6	0.7	-3.6	8.0	0.0
COc1ccccc1OCC(=O)NCCSCc1cccc(Cl)c1	22.2	31.7	-4.8	21.6	48.3*	-4.1
COC(=O)Cc1ccc(NC(=O)c2ccc(Br)o2)cc1	-12.4	19.9	0.1	2.1	-3.6	-4.3
O=S(=O)(NC1CCN(Cc2ccccc2)CC1)c1cccc(S(=O)(=O)N2CCOCC2)c1	0.9	2.4	15.2*	31.2	24.7	6.9
COc1ccc(C(=O)C(/C=N/O)=N/Nc2ccc(F)cc2)cc1	25.0	34.5	1.0	22.2	20.2*	-15.7
Cc1ccc(-c2nn(-c3ccccc3)cc2C(N)=O)o1	0.2	26.0	-3.9	-13.0	4.7	17.0
Cc1ccc(CNc2nc(Cl)c(C#N)s2)cc1	16.1	25.3	15.2*	-0.4	17.2	-0.3
